Reference: PubChem BioAssay (NCATS)
Records with an inconclusive call do not appear. A number with no mark means an inactive call. Activity calls are given as the source filed them. The call rests on the fitted dose curve; in most records, active means well fitted curve in the direction sought with a large enough effect; inconclusive means small, poorly fitted or top-dose-only effect, or another doubt; inactive means no such curve, though single readings can be large; an effect the other way counts as inactive or inconclusive.

Experiments:
[1] = BET inhibitor-based combinations targeting novel dependencies in MECOM-rearranged (r) AML: SET-2 cell line (AID 2202231); conditions: SET-2 AML cells viability, CellTiter-Glo luminescence, 48 h; viability: hits give low values, concentration not given here; further: nearly all actives have a fitted effect of over 35% in size;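 on viability: plate controls were DMSO treated cells for no effect and wells without cells for full effect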
Method in brief: (§1)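 A 48 hr incubation preceded viability reading by CellTiter-Glo, with 15 min room-temperature development. Dose series had 11 points; normalization used DMSO and empty wells; AUC was computed and mean-centered per line as Z-AUC.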

[2] = BET inhibitor-based combinations targeting novel dependencies in MECOM-rearranged (r) AML: OCI-AML3 cell line (AID 2202232); conditions: Potency: OCI-AML3 viability; further: nearly all actives have a fitted effect of over 35% in size
Method in brief: as §1

[3] = BET inhibitor-based combinations targeting novel dependencies in MECOM-rearranged (r) AML: MV-4-11 cell line (AID 2202233); further: nearly all actives have a fitted effect of over 45% in size
Method in brief: (§2)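 Each compound is tested in an 11-point concentration series against 500 seeded cells/well for 48 hr. The luminescent viability signal is normalized to DMSO and blank wells, then reduced to AUC and a cell-line-centred Z-AUC.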

[4] = BET inhibitor-based combinations targeting novel dependencies in MECOM-rearranged (r) AML: UCSD-AML1 cell line (AID 2202235); further: nearly all actives have a fitted effect of over 40% in size
Method in brief: as §2

[5] = BET inhibitor-based combinations targeting novel dependencies in MECOM-rearranged (r) AML: AML-191 cell line (AID 2202236; further: nearly all actives have a fitted effect of over 35% in size)
Method in brief: as §1

[6] = BET inhibitor-based combinations targeting novel dependencies in MECOM-rearranged (r) AML: AML-194 cell line (AID 2202237; further: nearly all actives have a fitted effect of over 40% in size)
Method in brief: as §1
Potency means the concentration at half of the fitted maximal effect.

| SMILES | viability [1] | Potency [2] | Potency [3] | Potency [4] | Potency [5] | Potency [6] | Potency [1] |
| --- | --- | --- | --- | --- | --- | --- | --- |
| NS(=O)(=O)Oc1ccc2c3c(c(=O)oc2c1)CCCCC3 | 105% | inactive | inactive | inactive | inactive | inactive | – |
| Cc1c(-c2cnccn2)ssc1=S | 94.7% | 2950 nM (active) | 3720 nM (active) | – | inactive | – | – |
| CC(C)(C)c1[nH]cnc1/C=c1\[nH]c(=O)/c(=C/c2ccccc2)[nH]c1=O | – | 74.2 nM (active) | 83.3 nM (active) | 59 nM (active) | 59 nM (active) | 74.2 nM (active) | 83.3 nM (active) |
| CO[C@H]1C(=O)[C@]2(C)[C@@H](OC)C[C@H]3OC[C@@]3(OC(C)=O)[C@H]2[C@H](OC(=O)c2ccccc2)[C@]2(O)C[C@H](OC(=O)[C@H](O)[C@@H](NC(=O)OC(C)(C)C)c3ccccc3)C(C)=C1C2(C)C | – | 2.6 nM (active) | 2.3 nM (active) | 2.3 nM (active) | 3.7 nM (active) | 4.2 nM (active) | 3.7 nM (active) |
| CCCCCCCCCCCC(CC1OC(=O)C1CCCCCC)OC(=O)C(CC(C)C)NC=O (configuration not stated) | 98.6% | inactive | 742 nM (active) | inactive | inactive | inactive | – |
| CCCC[C@@H](C=O)NC(=O)[C@H](CC(C)C)NC(=O)OCc1ccccc1 | – | 13200 nM (active) | 18600 nM (active) | inactive | – | inactive | 18600 nM (active) |
| COc1cc2nccc(Oc3ccc(NC(=O)c4cn(C(C)C)c(=O)n(-c5ccc(F)cc5)c4=O)cc3F)c2cc1OC | 113% | inactive | 468 nM (active) | inactive | – | inactive | – |
| CC[C@@H](Oc1cccc(CN(CCCOc2ccc(OC)cc2)c2nc3ccccc3o2)c1)C(=O)O | 110% | inactive | inactive | inactive | inactive | inactive | – |
| CC#CC(=O)N1CC[C@@H](n2c(=O)n(-c3ccc(Oc4ccccc4)cc3)c3c(N)ncnc32)C1 | 83.2% | inactive | 10500 nM (active) | inactive | – | inactive | – |
| Cc1ccc(S(=O)(=O)Nc2cc(-c3ccc(C#N)s3)ccc2C)cc1 | – | 93.4 nM (active) | 105 nM (active) | 66.1 nM (active) | 74.2 nM (active) | 83.3 nM (active) | 74.2 nM (active) |
| Cc1ccc(NC(=O)NCc2ccc3c(c2)CN(C2CCC(=O)NC2=O)C3=O)cc1Cl (configuration not stated) | – | 3 nM (active) | 2.6 nM (active) | – | 2.3 nM (active) | 1.9 nM (active) | 29.5 nM (active) |
| CCC(C)CNCC(=O)N1CCc2sccc2C1c1cccc(C)n1 (configuration not stated) | 95.4% | inactive | inactive | inactive | inactive | inactive | – |
| C=C1C(=O)OC2/C=C(/C)CC/C=C(/C)CCC12 (configuration not stated) | – | 18600 nM (active) | 14800 nM (active) | 26300 nM (active) | 26300 nM (active) | – | 20900 nM (active) |
| O=C(O)CNC(=O)c1ncc(-c2cccc(Cl)c2)cc1O | 110% | 6610 nM (active) | inactive | inactive | – | inactive | – |
| C=C1C[C@@H]2CC[C@@]34C[C@H]5O[C@H]6[C@@H](O3)[C@H]3O[C@H](CC[C@@H]3O[C@H]6[C@H]5O4)CC(=O)C[C@@H]3[C@@H](OC)[C@@H](C[C@H](O)CN)O[C@H]3C[C@H]3O[C@@H](CC[C@@H]1O2)C[C@@H](C)C3=C | – | 1.5 nM (active) | 1.7 nM (active) | 1.1 nM (active) | 1.5 nM (active) | 1.9 nM (active) | 152 nM (active) |
| COc1ccc(-c2oc3c(CC=C(C)C)c(OC4O[C@H](CO)[C@@H](O)[C@H](O)[C@H]4O)cc(O)c3c(=O)c2OC2O[C@@H](C)[C@H](O)[C@@H](O)[C@H]2O)cc1 (some centres not stated) | 116% | inactive | inactive | inactive | inactive | inactive | – |
| COC1CCC(N2C(=O)CNc3ncc(-c4ccc(C(C)(C)O)nc4)nc32)CC1 (configuration not stated) | – | 5250 nM (active) | 3720 nM (active) | 525 nM (active) | 5900 nM (active) | 1660 nM (active) | 7420 nM (active) |
| CCC[C@H](Nc1nc(-c2ccc(NC(=O)NCC)c(OC)c2)ncc1C)c1cccnc1 | – | 105 nM (active) | 52.5 nM (active) | 132 nM (active) | 105 nM (active) | 105 nM (active) | 118 nM (active) |
| OC1CCC([C@H](O)C[C@H]2c3c(F)cccc3-c3cncn32)CC1 (some centres not stated) | 118% | inactive | inactive | inactive | inactive | inactive | – |
| CN(C)CCNC(=O)NC[C@H]1CC[C@@H]2[C@H](O1)c1cc(C(F)(F)F)ccc1N[C@H]2c1ccccc1 | – | 296 nM (active) | 296 nM (active) | 235 nM (active) | 332 nM (active) | 332 nM (active) | 742 nM (active) |
